Data taken from PubChem BioAssay (Tox21).
“And” between values parts separate entries of the source, which are not always exact repeats. Identical values can stand only once. Inconclusive results are not listed. Where a call stands in place of a potency, no number is given. Where a structure was tested more than once in an assay, its records may differ in their call. The source made the active and inactive calls. Unless noted, calls come from the whole dose curve; as a rule, active = well fitted curve in the direction sought with a large enough effect in the repeat runs; inconclusive = weak or mixed curves; inactive = no such curve, though single readings can be large; an effect the other way counts as inactive or inconclusive.

Key:
[1] = qHTS assay to identify small molecule agonists of the RXR signaling pathway - cell viability counter screen (AID 1159529); conditions: RXR-alpha-bla HEK293T viability, CellTiter-Glo, 16 h; series mostly up to 76.8 µM; note: nearly all actives have a fitted effect of over 50% in size; note: potency is the fitted concentration of half-maximal effect
In short: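 CellTiter-Glo luminescence gave viability in the wells also read for beta-lactamase. Cells (RXR-alpha-UAS-bla HEK 293T, 2% charcoal-stripped FBS medium) had 5 hr plating, then 16 hr compound exposure at 37 C; tetraoctyl ammonium bromide served as positive control.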

[2] = qHTS assay to identify small molecule antagonists of the retinoid acid receptor (RAR) signaling pathway - cell viability counter screen (AID 1159551); conditions: C3RL4 cells viability, ATP luminescence (CellTiter-Glo), 6 h; series mostly up to 92.4 µM; note: nearly all actives have a fitted effect of over 35% in size
In short: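 C3RL4 RARE-luciferase line; cpds + retinol 1 uM final, 6 h, 37 C/5% CO2; CellTiter-Glo ATP luminescence, 30 min RT.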

[3] = qHTS assay to identify small molecule agonists of the retinoic acid receptor (RAR) signaling pathway (AID 1159553); conditions: C3RL4 RARE luciferase reporter, agonist, 6 h; series mostly up to 73.3 µM; note: potency is the fitted concentration of half-maximal effect
In short: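 RARE-luc C3RL4 cells; overnight attachment 37 C/5% CO2; compound (DMSO) 6 hr; luciferase reagent, 30 min RT; luminescence read-out.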

[4] = target: Luciferin 4-monooxygenase (Photinus pyralis) (UniProt P08659); assay: qHTS assay to identify small molecule inhibitors of firefly luciferase (AID 1224835); note: nearly all actives have a fitted effect of over 25% in size; note: potency is the fitted concentration of half-maximal effect; conditions: purified P. pyralis luciferase, luminescence inhibition; series mostly up to 115 µM
In short: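 Quantitative HTS format; KM concentrations of both substrates. Purified P. pyralis FLuc activity quantified from luminescence images.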

[5] = qHTS assay to identify small molecule agonists of the constitutive androstane receptor (CAR) signaling pathway - cell viability counter screen (AID 1224836); conditions: HepG2-CYP2B6-hCAR viability, CellTiter-Fluor, 23 h, PK11195 added to every well; series mostly up to 92.4 µM; note: nearly all actives have a fitted effect of over 45% in size
In short: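 Cell viability multiplexed with the CAR agonist screen: CellTiter-Fluor fluorescence after 23 hr at 37 C. HepG2-CYP2B6-hCAR cells got compounds at 15 concentrations with PK11195 at 0.75 uM final.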

[6] = target: Nuclear receptor subfamily 1 group I member 3 (Homo sapiens) (UniProt Q14994); assay: qHTS assay to identify small molecule agonists of the constitutive androstane receptor (CAR) signaling pathway (AID 1224839); conditions: HepG2 hCAR CYP2B6-luciferase, agonist mode, 24 h; series mostly up to 92.4 µM; note: nearly all actives have a fitted effect of over 15% in size; note: potency is the fitted concentration of half-maximal effect
In short: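 Luminescent ONE-Glo read-out after 24 hr, 37 C exposure of double-stable HepG2-CYP2B6-hCAR reporter cells to a 15-point compound series, in the presence of 0.75 uM PK11195 (final).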

[7] = qHTS assay to identify small molecule antagonists of the estrogen related receptor signaling pathway with the pleiotropic PPARgamma coactivator (PGC) from Tox21 10K library - cell viability counter screen (AID 1224840; active = well fitted cell-killing curve with a large enough effect in the repeat runs, not every such curve was filed as active; note: nearly all actives have a fitted effect of over 40% in size; note: potency is the fitted concentration of half-maximal effect); conditions: PGC/ERR reporter cells viability, CellTiter-Fluor, 17.5 h; series mostly up to 92.4 µM
In short: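 Fluorescence read-out of CellTiter-Fluor viability reagent, added after cells had been exposed to compound in DMSO for 17.5 h at 37 C; 30 min development at 37 C/5% CO2. Cells: PGC/ERR line, 2,000/well.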

[8] = target: Thyrotropin receptor (Homo sapiens) (UniProt P16473); assay: qHTS assay to identify small molecule agonists of the thyroid stimulating hormone receptor (TSHR) signaling pathway (AID 1224843; calls by dose curve; note: nearly all actives have a fitted effect of over 45% in size); conditions: TSHR-HEK293 cells, cAMP HTRF, agonist mode, 30 min; series mostly up to 92.4 µM
In short: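 Using 15 concentrations per compound in triplicate, cAMP production was monitored in TSHR-HEK293 cells after 30 min compound incubation at RT; HTRF reagents followed, with fluorescence intensity recorded after 1 h.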

[9] = qHTS assay to identify small molecule antagonists of the retinoic acid receptor (RAR) signaling pathway (AID 1159552; note: nearly all actives have a fitted effect of over 50% in size); conditions: C3RL4 RARE luciferase reporter, retinol-stimulated, 6 h; series mostly up to 92.4 µM
In short: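 Luminescent RARE reporter read-out in C3RL4 cells: 6 hr co-treatment at 37 C of test compounds with retinol at 1 uM final. Cells plated overnight beforehand; luciferase reagent incubated 30 min at room temperature before reading.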

[10] = qHTS assay to identify small molecule antagonists of the estrogen related receptor (ERR) signaling pathway from Tox21 library - cell viability counter screen (AID 1224834); conditions: ERR reporter cells viability, CellTiter-Fluor, 17.5 h; series mostly up to 92.4 µM; note: nearly all actives have a fitted effect of over 30% in size; note: potency is the fitted concentration of half-maximal effect
In short: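 Multiplexed viability counter screen in ERR cells: 17.5 h compound exposure at 37 C, CellTiter-Fluor added, 30 min at 37 C/5% CO2, fluorescence read.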

[11] = qHTS assay to identify small molecule antagonists of the constitutive androstane receptor (CAR) signaling pathway - cell viability counter screen (AID 1224837); conditions: HepG2-CYP2B6-hCAR viability, CellTiter-Fluor, 23 h, co-treated with 50 nM CITCO; series mostly up to 92.4 µM; note: nearly all actives have a fitted effect of over 45% in size
In short: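 Read-out: CellTiter-Fluor fluorescence after 23 hr at 37 C/5% CO2. Cells: HepG2 double-stable for hCAR and CYP2B6-2.2kb. Compounds tested at 15 concentrations in the presence of CITCO, final concentration 50 nM.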

[12] = qHTS assay to identify small molecule antagonists of the estrogen related receptor signaling pathway with the pleiotropic PPARgamma coactivator (PGC) from Tox21 10K library (AID 1224841; call rule not given here; note: actives are mostly falling curves and most rising ones were filed inactive; nearly all actives have a fitted effect of over 50% in size; note: potency is the fitted concentration of half-maximal effect); conditions: PGC/ERR reporter cell line, ONE-Glo luciferase, 18 h; series mostly up to 92.4 µM
In short: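 Luminescence read-out (One-Glo luciferase reagent, 30 min at room temperature) from PGC/ERR cells exposed to DMSO-dissolved test compounds for 18 h at 37 C; cells, 2,000 per well, had been preincubated 6 h before compound transfer.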

[13] = target: Nuclear receptor subfamily 1 group I member 3 (Homo sapiens) (UniProt Q14994); assay: qHTS assay to identify small molecule antagonists of the constitutive androstane receptor (CAR) signaling pathway (AID 1224838); conditions: HepG2-CYP2B6-hCAR luciferase, CITCO-stimulated, 24 h; series mostly up to 92.4 µM;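 note: HepG2 cells stably expressing hCAR with CYP2B6 luciferase reporter stimulated by CITCO; nearly all actives have a fitted effect of over 40% in size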
In short: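 Read-out: ONE-Glo luciferase luminescence after 30 min at room temperature. HepG2-CYP2B6-hCAR double-stable cells, compounds in 15-point titration plus 50 nM CITCO final, 24 h at 37 C/5% CO2.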

[14] = qHTS assay to identify small molecule antagonists of the estrogen related receptor (ERR) signaling pathway - cell viability counter screen (AID 1224818); conditions: ERR reporter cell line viability counter screen; series mostly up to 46.1 µM
In short: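 Fluorescence from CellTiter-Fluor, read 30 min after reagent addition at 37 C, measured viability of ERR cells exposed to compounds for 17.5 h. Cells had settled 6 h before dosing.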

[15] = qHTS assay to identify small molecule antagonists of the estrogen related receptor (ERR) signaling pathway (AID 1224819;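 note: luminescence from an ERR-driven luciferase reporter measured with One-Glo reagent; nearly all actives have a fitted effect of over 50% in size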); conditions: ERR reporter cell line, luciferase inhibition; series mostly up to 46.1 µM
In short: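 Luminescence readout (One-Glo, 30 min, RT) of ERR cell line after 18 h compound exposure at 37 C; cells seeded 2,000/well, pre-incubated 6 h, compounds pinned from DMSO stocks.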

[16] = qHTS assay to identify small molecule agonists of the estrogen related receptor (ERR) signaling pathway (AID 1224820); conditions: ERR reporter cell line, luciferase agonist mode; series mostly up to 46.1 µM
In short: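 Following a 6 h settling period, 2,000 ERR cells per well receive DMSO-dissolved compounds by pin tool and incubate 18 h at 37 C; agonist activity is scored from One-Glo luminescence read 30 min post-addition.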

[17] = system: estrogen-related receptor alpha (ERRalpha) with PGC-1alpha coactivator, human; assay: qHTS assay to identify small molecule antagonists of the estrogen related receptor signaling pathway with the pleiotropic PPARgamma coactivator (PGC) (AID 1224821; calls by dose curve); conditions: ERR/PGC reporter cell line, luciferase, antagonist mode; series mostly up to 46.1 µM
In short: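 Screening used NTP's PGC/ERR cells, dosed via pin tool with compound in DMSO alongside positive and negative controls. After 18 h at 37 C, One-Glo reagent sat 30 min at room temperature before luminescence detection.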

[18] = qHTS assay to identify small molecule agonists of the estrogen related receptor signaling pathway with the pleiotropic PPARgamma coactivator (PGC) (AID 1224823); conditions: ERR/PGC reporter cell line, luciferase agonist mode; series mostly up to 46.1 µM
In short: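 In this quantitative high-throughput screen, an 18 h, 37 C treatment of PGC/ERR cells with compounds in DMSO preceded a One-Glo luminescence read taken after 30 min at room temperature.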

[19] = qHTS assay to identify small molecule agonists of the estrogen related receptor signaling pathway with the pleiotropic PPARgamma coactivator (PGC) from Tox21 10K library (AID 1224842); conditions: PGC/ERR reporter cell line, luciferase ONE-Glo, 18 h; series mostly up to 92.4 µM; note: nearly all actives have a fitted effect of over 15% in size
In short: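 PGC/ERR reporter cells (NTP line) were seeded 2,000 per well, rested 6 h at 37 C/5% CO2, then pin-dosed with compounds in DMSO for 18 h at 37 C; luciferase read by One-Glo luminescence after 30 min at room temperature.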

Thyrotropin receptor (Homo sapiens), sequence (P16473 whole entry, looked up): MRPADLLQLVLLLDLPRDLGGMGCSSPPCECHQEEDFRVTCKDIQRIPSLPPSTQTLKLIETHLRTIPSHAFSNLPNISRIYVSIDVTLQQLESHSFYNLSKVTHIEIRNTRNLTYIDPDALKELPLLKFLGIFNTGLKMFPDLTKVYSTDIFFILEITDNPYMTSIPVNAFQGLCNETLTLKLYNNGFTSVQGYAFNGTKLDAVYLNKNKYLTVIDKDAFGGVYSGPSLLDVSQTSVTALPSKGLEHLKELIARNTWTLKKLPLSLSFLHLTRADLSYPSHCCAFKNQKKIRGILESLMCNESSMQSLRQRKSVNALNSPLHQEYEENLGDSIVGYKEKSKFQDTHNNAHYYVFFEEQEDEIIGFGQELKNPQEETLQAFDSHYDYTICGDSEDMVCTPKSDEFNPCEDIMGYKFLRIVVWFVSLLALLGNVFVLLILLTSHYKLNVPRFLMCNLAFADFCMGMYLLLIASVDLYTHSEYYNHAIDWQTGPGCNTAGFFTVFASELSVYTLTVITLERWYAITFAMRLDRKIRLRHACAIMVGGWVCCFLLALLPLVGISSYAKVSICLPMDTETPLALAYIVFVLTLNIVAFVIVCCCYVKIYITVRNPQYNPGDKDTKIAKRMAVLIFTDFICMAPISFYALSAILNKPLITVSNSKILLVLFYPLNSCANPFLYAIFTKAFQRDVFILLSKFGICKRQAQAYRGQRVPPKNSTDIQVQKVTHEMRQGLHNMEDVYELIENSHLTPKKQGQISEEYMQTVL
Nuclear receptor subfamily 1 group I member 3 (Homo sapiens), sequence (Q14994 whole entry, looked up): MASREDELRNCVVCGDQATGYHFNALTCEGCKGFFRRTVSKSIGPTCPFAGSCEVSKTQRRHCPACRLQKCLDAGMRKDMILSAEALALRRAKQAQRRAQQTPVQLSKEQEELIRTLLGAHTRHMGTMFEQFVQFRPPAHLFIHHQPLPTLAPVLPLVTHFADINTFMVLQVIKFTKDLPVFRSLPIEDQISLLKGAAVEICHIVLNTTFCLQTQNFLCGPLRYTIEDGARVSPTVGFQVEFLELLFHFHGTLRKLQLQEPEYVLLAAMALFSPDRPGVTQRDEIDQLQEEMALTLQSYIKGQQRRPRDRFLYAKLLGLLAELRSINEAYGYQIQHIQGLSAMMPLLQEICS
Luciferin 4-monooxygenase (Photinus pyralis), sequence (P08659 whole entry, looked up): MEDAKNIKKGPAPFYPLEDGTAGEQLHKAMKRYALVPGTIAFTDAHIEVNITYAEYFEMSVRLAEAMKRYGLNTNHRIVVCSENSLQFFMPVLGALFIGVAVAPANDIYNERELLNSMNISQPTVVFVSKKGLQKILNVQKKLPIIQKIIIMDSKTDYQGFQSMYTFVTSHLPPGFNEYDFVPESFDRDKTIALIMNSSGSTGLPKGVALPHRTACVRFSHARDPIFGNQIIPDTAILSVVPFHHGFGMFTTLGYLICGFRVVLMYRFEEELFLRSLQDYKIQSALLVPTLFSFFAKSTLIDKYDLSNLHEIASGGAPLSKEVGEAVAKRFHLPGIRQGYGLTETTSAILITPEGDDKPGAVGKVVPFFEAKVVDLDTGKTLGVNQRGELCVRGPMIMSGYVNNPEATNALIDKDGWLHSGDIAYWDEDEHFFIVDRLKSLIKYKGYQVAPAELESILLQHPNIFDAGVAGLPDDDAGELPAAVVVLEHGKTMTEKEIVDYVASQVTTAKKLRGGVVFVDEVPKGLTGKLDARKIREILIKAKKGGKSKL

Row | Compound | Potency [1] | Potency [2] | Potency [3] | Potency [4] | Potency [5] | Potency [6] | Potency [7] | Potency [8] | Potency [9] | Potency [10] | Potency [11] | Potency [12] | Potency [13] | Potency [14] | Potency [15] | outcome [16] | Potency [17] | outcome [18] | Potency [19]
1 | COc1cc([C@@H]2c3cc4c(cc3[C@H](O)[C@H]3COC(=O)[C@H]23)OCO4)cc(OC)c1OC | inactive | inactive | inactive | inactive | inactive | inactive | inactive | inactive | – | – | – | – | – | – | – | – | – | – | –
2 | O=C(/C=C/c1ccccc1)OCc1ccccc1 | inactive | inactive | 30.6 µM (active) and 29.8 µM (active) | 17.8 µM (active) and 9.77 µM (active) | inactive | 29.8 µM (active) | inactive | – | inactive | inactive | inactive | inactive | – | – | – | – | – | – | –
3 | Cc1ccc(C)c(O)c1C | inactive | inactive | inactive | inactive | inactive | inactive | inactive | inactive | inactive | inactive | inactive | – | inactive | – | – | – | – | – | –
4 | CN(C)CCC=C1c2ccccc2CCc2ccccc21 | 12.3 µM (active) and 15.5 µM (active) and 13.4 µM (active) | inactive | – | inactive | – | inactive | 48.6 µM (active) and inactive | – | – | 68.6 µM (active) and 48.6 µM (active) and inactive | – | – | – | inactive | – | – | – | – | –
5 | Cc1c(OCC(F)(F)F)ccnc1CS(=O)c1nc2ccccc2[nH]1 (centres undefined) | inactive | inactive | 34.4 µM (active) and 26.6 µM (active) | 35.6 µM (active) and inactive | inactive | 30.6 µM (active) and 11.9 µM (active) | inactive | inactive | inactive | inactive | inactive | inactive | inactive | inactive | inactive | inactive | inactive | inactive | –
6 | Cc1cccc(N(C)C(=S)Oc2ccc3ccccc3c2)c1 | – | inactive | 2.43 µM (active) and 13.3 µM (active) | inactive | inactive | 27.3 µM (active) and 26.6 µM (active) | inactive | inactive | inactive | inactive | inactive | – | – | – | – | – | – | – | –
7 | CC(C)OC(=O)C(C)(C)Oc1ccc(C(=O)c2ccc(Cl)cc2)cc1 | inactive | inactive | inactive | 34.7 µM (active) | inactive | 54.5 µM (active) and 26.6 µM (active) | inactive | inactive | inactive | inactive | inactive | – | – | inactive | – | – | – | – | –
8 | O=C1c2cccc(O)c2C(=O)c2c(O)cccc21 | inactive | inactive | inactive | inactive | inactive | inactive | inactive | inactive | inactive | – | inactive | 39 µM (active) and inactive | inactive | – | – | – | – | – | inactive
9 | C#C[C@]1(O)CC[C@H]2[C@@H]3CCC4=Cc5oncc5C[C@]4(C)[C@H]3CC[C@@]21C | 21.9 µM (active) | inactive | – | inactive | inactive | – | 48.6 µM (active) and inactive | – | – | 30.6 µM (active) and 26.6 µM (active) | inactive | 24.3 µM (active) and 23.7 µM (active) | inactive | – | – | – | – | – | inactive
10 | O=C(COc1ccc(Cl)cc1)N1CCN(Cc2ccc3c(c2)OCO3)CC1 | inactive | inactive | – | inactive | inactive | inactive | inactive | inactive | – | inactive | inactive | 43.3 µM (active) | – | – | – | – | – | – | inactive
11 | Nc1ccccc1N | inactive | inactive | 1.25 µM (active) and 1.72 µM (active) | 8.15 µM (active) and 1.78 µM (active) | – | 24.3 µM (active) | inactive | – | inactive | – | – | – | inactive | inactive | – | – | – | – | –
12 | O=c1oc(=O)c2cc3c(=O)oc(=O)c3cc12 | inactive | inactive | inactive | inactive | inactive | inactive | inactive | – | inactive | inactive | inactive | inactive | inactive | – | – | – | – | – | inactive
